Reference: the supplement of paper PMC12350171
Structures can show the parent of a compound that is named as a salt. A number with no mark means an inactive call.

Columns and labels:
Settings in all cases: 20 µM
[1] = tested on: Salmonella enterica typhimurium; experiment: growth AUC normalised to DMSO control (fraction of control); higher = less growth inhibition, active = hit call of the paper
In short: (§1)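 Three biological replicates were carried out, with OD578 read hourly for 24 h. Before inoculation at a starting OD578 of 0.01, pathogens were passaged anaerobically twice; plates were pre-reduced mGAM containing 20 μM compound and 1% DMSO, sealed with breathable membranes, and the Haemophilus parainfluenzae medium carried added hemin and NAD. Area under each growth curve was calculated by the trapezoidal rule up to the exponential-to-stationary transition and normalised to DMSO controls on the same plate.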

[2] = tested on: Shigella flexneri; experiment: as above
In short: as §1

[3] = tested on: Vibrio cholerae; experiment: as above
In short: as §1

[4] = tested on: Yersinia pseudotuberculosis; experiment: as above
In short: as §1

[5] = tested on: P. vulgatus RND KO; experiment: growth AUC normalised to DMSO control (median) (fraction of control); higher = less growth inhibition, active = hit call of the paper
In short: (§2)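 Anaerobic growth was tracked hourly at OD578 for 24 h in 96-well plates of mGAM seeded at OD578 0.01 with each approved-drug library compound at 20 μM and 1% DMSO. Strains had first been passaged twice overnight without oxygen. Three biological replicates were run. The reported median is the area under the curve, calculated by the trapezoidal rule on curves truncated at entry into stationary phase and normalised to vehicle wells on the same plate.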

[6] = tested on: P. vulgatus WT; experiment: as above
In short: as §2

[7] = tested on: S. enterica typhimurium WT; experiment: as above
In short: as §2

[8] = tested on: S. enterica typhimurium tolC KO; experiment: as above
In short: as §2
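For growth AUC normalised to DMSO control (median) in this document: active when median AUC fell below 0.1.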

Row | Compound | growth AUC normalised to DMSO control [1] | growth AUC normalised to DMSO control [2] | growth AUC normalised to DMSO control [3] | growth AUC normalised to DMSO control [4] | growth AUC normalised to DMSO control [5] | growth AUC normalised to DMSO control [6] | growth AUC normalised to DMSO control [7] | growth AUC normalised to DMSO control [8]
1 | COc1ccc(C(=O)NCc2ccc(OCCN(C)C)cc2)cc1OC [Itopride] | 0.996 | 1.05 | 1.07 | 1.03 | 1.02 | 1.06 | 1.02 | 1
2 | Cc1nccn1CC1CCc2c(c3ccccc3n2C)C1=O (stereo unspecified) [Ondansetron hydrochloride] | 1.01 | 1.04 | 1.01 | 1 | 1.01 | 1.04 | 1 | 0.984
3 | COc1cccc2c1C(=O)c1c(O)c3c(c(O)c1C2=O)C[C@@](O)(C(=O)CO)C[C@@H]3O[C@H]1C[C@H](N)[C@H](O)[C@H](C)O1 [Doxorubicin hydrochloride] | 0.942 (active) | 0.932 | 0.998 | 0.906 (active) | 0.948 | 0.966 | 0.986 | 0.0132 (active)
4 | NCCCC[C@H](N[C@@H](CCc1ccccc1)C(=O)O)C(=O)N1CCC[C@H]1C(=O)O [Lisinopril] | 1.01 | 1.02 | 1.04 | 1.01 | 1.05 | 1.04 | 1.01 | 0.997
5 | Clc1ccccc1CN1CCc2sccc2C1 [Ticlopidine hydrochloride] | 0.975 | 0.988 | 0.947 | 1.01 | 0.986 | 0.997 | 0.967 | 0.973
6 | CN1CCN(C(c2ccccc2)c2ccc(Cl)cc2)CC1 (stereo unspecified) [Chlorcyclizine hydrochloride] | 1 | 0.993 | 0.927 | 0.984 | 0.987 | 0.963 | 0.992 | 0.958
7 | O=C1CCC(N2C(=O)c3ccccc3C2=O)C(=O)N1 (stereo unspecified) [Thalidomide] | 0.994 | 0.971 | 0.996 | 0.988 | 0.999 | 1.01 | 1 | 1
8 | CCOC(=O)[C@H](CCc1ccccc1)N[C@H]1CCc2ccccc2N(CC(=O)O)C1=O [Benazepril hydrochloride] | 0.981 | 0.996 | 1.01 | 0.975 | 1 | 1 | 1 | 1
9 | CCCN(CCC)C(=O)C(CCC(=O)O)NC(=O)c1ccccc1 (stereo unspecified) [Proglumide] | 1.01 | 1.04 | 1.05 | 1.02 | 1.02 | 1.06 | 1 | 0.99
10 | O=C(Cn1ccnc1[N+](=O)[O-])NCCO [Etanidazole] | 1.01 | 1.03 | 1.03 | 1.02 | 0.991 | 1.01 | 0.99 | 1.02
11 | COc1cccc2c1C(=O)c1c(O)c3c(c(O)c1C2=O)C[C@@](O)(C(C)=O)C[C@@H]3O[C@H]1C[C@H](N)[C@H](O)[C@H](C)O1 [Daunorubicin hydrochloride] | 0.998 | 0.959 | 1.04 | 0.978 | 0.865 | 0.95 | 0.999 | 0.00353 (active)
12 | COc1ccc(NS(=O)(=O)c2ccc(N)cc2)nn1 [Sulfamethoxypyridazine] | 1.02 | 1.04 | 1.03 | 0.996 | 1.02 | 1.04 | 1.01 | 0.986
13 | CNCCCC1c2ccccc2C=Cc2ccccc21 [Protriptyline hydrochloride] | 0.973 | 1 | 0.997 | 1 | 0.913 | 0.882 | 0.996 | 0.951
14 | C[C@H](CS)C(=O)N1CCC[C@H]1C(=O)O [Captopril] | 1.01 | 1.03 | 0.995 | 1.01 | 1.01 | 1.06 | 0.991 | 1.01
15 | CNCC(O)c1ccc(O)c(O)c1 (stereo unspecified) [Racepinephrine hydrochloride] | 1.03 | 1.02 | 1.09 | 1.04 | 1.01 | 1 | 1.01 | 1
16 | CC(=O)OCC(=O)NCCCOc1cccc(CN2CCCCC2)c1 [Roxatidine acetate hydrochloride] | 0.99 | 0.981 | 1 | 0.939 | 0.996 | 0.985 | 0.994 | 0.986
17 | C[C@H]1O[C@@H](O[C@H]2[C@@H](O)C[C@H](O[C@H]3[C@@H](O)C[C@H](O[C@H]4CC[C@@]5(C)[C@H](CC[C@@H]6[C@@H]5C[C@@H](O)[C@]5(C)[C@@H](C7=CC(=O)OC7)CC[C@]65O)C4)O[C@@H]3C)O[C@@H]2C)C[C@H](O)[C@@H]1O [Digoxin] | 0.978 | 0.945 | 0.973 | 0.993 | 0.985 | 1.01 | 0.987 | 0.995
18 | CCCc1cc(C(N)=S)ccn1 [Prothionamide] | 1 | 1 | 1.01 | 1 | 0.988 | 0.997 | 0.987 | 0.981
19 | CN1CCN(c2c(F)cc3c(=O)c(C(=O)O)cn4c3c2SCC4)CC1 [Rufloxacin] | 0.006 (active) | 0.0254 (active) | 0.0252 (active) | 0.0274 (active) | 0.63 | 0.47 | 0.0284 (active) | 0.00853 (active)
20 | Clc1cc(Cl)c(OCC#CI)cc1Cl [Haloprogin] | 1.02 | 1.02 | 1.05 | 0.973 | 1.01 | 1.08 | 1.04 | 0.993
21 | NCc1ccccc1CC(=O)N[C@@H]1C(=O)N2C(C(=O)O)=C(CSc3nnnn3CC(=O)O)CS[C@H]12 [Ceforanide] | 0.00985 (active) | 0.0434 (active) | 0.0984 (active) | 0.023 (active) | 0.00761 (active) | 0.014 (active) | 0.00887 (active) | 0.00597 (active)
22 | COCCCOc1ccnc(C[S+]([O-])c2nc3ccccc3[nH]2)c1C (stereo unspecified) [Rabeprazole sodium salt] | 1.01 | 1.04 | 1.02 | 1 | 1.05 | 1.01 | 1 | 0.889
23 | COc1cc(C(=O)NCc2ccc(OCCN(C)C)cc2)cc(OC)c1OC [Trimethobenzamide hydrochloride] | 1.02 | 1.01 | 1.05 | 1.02 | 1.02 | 1.05 | 0.999 | 1.01
24 | CCC(=O)O[C@@H](O[P@](=O)(CCCCc1ccccc1)CC(=O)N1C[C@H](C2CCCCC2)C[C@H]1C(=O)O)C(C)C [Fosinopril] | 1 | 1.04 | 1.05 | 1 | 0.998 | 1.02 | 1 | 1.01
25 | CC(C)/N=c1\cc2n(-c3ccc(Cl)cc3)c3ccccc3nc-2cc1Nc1ccc(Cl)cc1 [Clofazimine] | 0.99 | 0.996 | 1 | 1.03 | 0.0291 (active) | 0.0974 (active) | 0.972 | 1.02
26 | CCCC1C(=O)N2C(N(C)C)=Nc3ccc(C)cc3N2C1=O (stereo unspecified) [Azapropazone] | 0.983 | 0.96 | 0.958 | 0.964 | 0.993 | 1 | 1 | 0.995
27 | CO[C@@]1(NC(=O)CSCC#N)C(=O)N2C(C(=O)O)=C(CSc3nnnn3C)CS[C@@H]21 [Cefmetazole sodium salt] | 0.00445 (active) | 0.0256 (active) | 0.337 (active) | 0.139 (active) | 0.0391 (active) | 0.03 (active) | 0.00692 (active) | 0.00805 (active)
